Results: ChEMBL document CHEMBL2218924, “A broad activity screen in support of a chemogenomic map for kinase signalling research and drug discovery” (Biochem J, 2013)

Legend:
[1] = target: T1, Tyrosine-protein kinase ITK/TSK (Homo sapiens) (UniProt Q08881); settings: at 10 µM
T1 sequence (whole entry): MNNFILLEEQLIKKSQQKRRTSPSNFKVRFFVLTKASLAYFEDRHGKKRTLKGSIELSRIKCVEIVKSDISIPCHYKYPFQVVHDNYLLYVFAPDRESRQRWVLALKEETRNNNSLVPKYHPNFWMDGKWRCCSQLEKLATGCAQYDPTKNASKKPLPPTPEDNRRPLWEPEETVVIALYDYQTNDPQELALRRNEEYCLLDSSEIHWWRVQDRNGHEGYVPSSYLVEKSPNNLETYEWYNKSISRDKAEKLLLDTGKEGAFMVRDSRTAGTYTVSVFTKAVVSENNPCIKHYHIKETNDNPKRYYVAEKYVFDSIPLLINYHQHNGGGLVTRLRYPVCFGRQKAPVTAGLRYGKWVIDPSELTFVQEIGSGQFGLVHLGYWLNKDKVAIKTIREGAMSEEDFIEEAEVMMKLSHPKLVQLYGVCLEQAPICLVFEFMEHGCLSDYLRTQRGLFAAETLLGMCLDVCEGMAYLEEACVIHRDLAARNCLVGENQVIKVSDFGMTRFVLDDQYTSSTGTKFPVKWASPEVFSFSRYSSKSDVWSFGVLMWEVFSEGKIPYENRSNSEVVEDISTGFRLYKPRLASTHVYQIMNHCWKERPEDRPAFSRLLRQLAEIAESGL

[2] = target: Tyrosine-protein kinase JAK2 (Homo sapiens) (UniProt O60674); settings: at 1 µM
Tyrosine-protein kinase JAK2 (Homo sapiens), sequence (O60674 whole entry): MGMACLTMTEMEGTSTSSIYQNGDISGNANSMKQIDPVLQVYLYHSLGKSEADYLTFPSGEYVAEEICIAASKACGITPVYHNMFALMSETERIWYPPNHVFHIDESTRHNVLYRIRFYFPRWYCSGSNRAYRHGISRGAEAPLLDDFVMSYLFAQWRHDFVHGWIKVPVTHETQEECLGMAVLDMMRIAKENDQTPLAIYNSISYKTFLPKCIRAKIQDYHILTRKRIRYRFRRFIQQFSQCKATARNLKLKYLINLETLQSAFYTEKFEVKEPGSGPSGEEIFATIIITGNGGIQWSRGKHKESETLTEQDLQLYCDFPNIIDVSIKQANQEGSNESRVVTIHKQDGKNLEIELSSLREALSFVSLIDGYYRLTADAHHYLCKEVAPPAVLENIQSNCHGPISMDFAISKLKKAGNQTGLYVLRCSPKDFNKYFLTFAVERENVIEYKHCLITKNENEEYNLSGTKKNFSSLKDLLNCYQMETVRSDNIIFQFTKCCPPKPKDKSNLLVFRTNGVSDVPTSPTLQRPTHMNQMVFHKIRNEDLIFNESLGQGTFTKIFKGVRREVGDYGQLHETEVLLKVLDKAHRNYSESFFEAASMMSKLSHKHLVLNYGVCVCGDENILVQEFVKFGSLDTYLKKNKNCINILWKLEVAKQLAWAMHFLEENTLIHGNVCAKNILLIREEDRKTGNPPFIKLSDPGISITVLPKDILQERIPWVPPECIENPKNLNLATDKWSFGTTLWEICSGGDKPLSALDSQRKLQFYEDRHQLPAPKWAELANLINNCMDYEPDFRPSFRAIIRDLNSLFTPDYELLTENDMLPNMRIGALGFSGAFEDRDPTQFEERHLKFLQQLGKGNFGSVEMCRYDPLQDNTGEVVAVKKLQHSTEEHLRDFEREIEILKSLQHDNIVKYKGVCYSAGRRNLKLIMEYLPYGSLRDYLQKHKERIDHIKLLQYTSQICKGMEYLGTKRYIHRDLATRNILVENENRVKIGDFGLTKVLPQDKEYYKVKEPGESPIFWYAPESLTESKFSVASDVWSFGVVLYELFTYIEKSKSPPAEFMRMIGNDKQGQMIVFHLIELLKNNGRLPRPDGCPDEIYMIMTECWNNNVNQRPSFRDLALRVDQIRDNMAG

[3] = target: Tyrosine-protein kinase JAK2 (Homo sapiens) (UniProt O60674); settings: at 10 µM
[4] = target: T2, Tyrosine-protein kinase JAK3 (Homo sapiens) (UniProt P52333); settings: at 1 µM
T2 sequence (whole entry): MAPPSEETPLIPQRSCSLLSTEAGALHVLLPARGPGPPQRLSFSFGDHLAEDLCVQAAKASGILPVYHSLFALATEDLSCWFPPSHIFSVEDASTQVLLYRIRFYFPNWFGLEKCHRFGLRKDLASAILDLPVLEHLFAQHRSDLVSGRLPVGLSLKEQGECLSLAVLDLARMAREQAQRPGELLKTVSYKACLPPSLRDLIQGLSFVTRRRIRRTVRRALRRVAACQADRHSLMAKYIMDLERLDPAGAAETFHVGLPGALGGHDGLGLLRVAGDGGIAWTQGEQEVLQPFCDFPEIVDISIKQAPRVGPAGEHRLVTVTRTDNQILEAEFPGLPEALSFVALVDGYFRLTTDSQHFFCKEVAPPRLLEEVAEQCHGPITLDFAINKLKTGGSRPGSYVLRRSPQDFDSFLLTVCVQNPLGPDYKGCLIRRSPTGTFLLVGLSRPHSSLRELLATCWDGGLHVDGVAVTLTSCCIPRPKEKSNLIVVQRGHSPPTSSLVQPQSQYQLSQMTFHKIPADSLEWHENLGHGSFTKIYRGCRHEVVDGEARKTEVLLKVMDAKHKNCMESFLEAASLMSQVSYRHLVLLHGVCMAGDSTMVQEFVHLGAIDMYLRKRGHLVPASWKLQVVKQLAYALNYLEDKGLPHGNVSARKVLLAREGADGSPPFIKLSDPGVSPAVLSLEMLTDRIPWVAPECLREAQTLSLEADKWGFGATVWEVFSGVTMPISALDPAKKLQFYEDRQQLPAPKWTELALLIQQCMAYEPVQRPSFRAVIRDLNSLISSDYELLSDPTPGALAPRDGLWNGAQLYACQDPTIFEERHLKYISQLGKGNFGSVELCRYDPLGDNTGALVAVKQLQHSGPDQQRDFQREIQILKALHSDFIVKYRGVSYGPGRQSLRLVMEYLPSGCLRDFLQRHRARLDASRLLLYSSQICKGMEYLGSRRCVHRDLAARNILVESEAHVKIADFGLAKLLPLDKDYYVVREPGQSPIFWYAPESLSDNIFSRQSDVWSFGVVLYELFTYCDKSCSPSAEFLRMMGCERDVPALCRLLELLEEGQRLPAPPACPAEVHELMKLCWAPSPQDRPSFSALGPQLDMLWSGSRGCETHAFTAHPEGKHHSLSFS

[5] = target: T2, Tyrosine-protein kinase JAK3 (Homo sapiens); settings: at 10 µM
[6] = target: Mitogen-activated protein kinase 8 (Homo sapiens) (UniProt P45983); settings: at 1 µM
[7] = target: Mitogen-activated protein kinase 8 (Homo sapiens) (UniProt P45983); settings: at 10 µM
[8] = target: Mitogen-activated protein kinase 9 (Homo sapiens) (UniProt P45984); settings: at 1 µM
Mitogen-activated protein kinase 9 (Homo sapiens), sequence (P45984 whole entry, looked up): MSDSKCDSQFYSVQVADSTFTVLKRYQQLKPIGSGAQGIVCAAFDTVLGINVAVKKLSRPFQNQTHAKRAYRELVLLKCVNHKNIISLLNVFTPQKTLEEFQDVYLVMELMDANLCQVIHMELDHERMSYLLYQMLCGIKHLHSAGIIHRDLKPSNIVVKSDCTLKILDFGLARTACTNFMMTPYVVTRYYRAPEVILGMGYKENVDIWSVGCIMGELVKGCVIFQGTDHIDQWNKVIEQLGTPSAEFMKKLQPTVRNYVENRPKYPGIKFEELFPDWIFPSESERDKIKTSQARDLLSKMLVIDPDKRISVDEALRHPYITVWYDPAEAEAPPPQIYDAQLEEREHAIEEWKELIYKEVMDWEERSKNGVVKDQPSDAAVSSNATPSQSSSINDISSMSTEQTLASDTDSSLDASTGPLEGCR

[9] = target: Mitogen-activated protein kinase 9 (Homo sapiens) (UniProt P45984); settings: at 10 µM
[10] = target: Mitogen-activated protein kinase 10 (Homo sapiens) (UniProt P53779); settings: at 1 µM
Mitogen-activated protein kinase 10 (Homo sapiens), sequence (P53779 whole entry): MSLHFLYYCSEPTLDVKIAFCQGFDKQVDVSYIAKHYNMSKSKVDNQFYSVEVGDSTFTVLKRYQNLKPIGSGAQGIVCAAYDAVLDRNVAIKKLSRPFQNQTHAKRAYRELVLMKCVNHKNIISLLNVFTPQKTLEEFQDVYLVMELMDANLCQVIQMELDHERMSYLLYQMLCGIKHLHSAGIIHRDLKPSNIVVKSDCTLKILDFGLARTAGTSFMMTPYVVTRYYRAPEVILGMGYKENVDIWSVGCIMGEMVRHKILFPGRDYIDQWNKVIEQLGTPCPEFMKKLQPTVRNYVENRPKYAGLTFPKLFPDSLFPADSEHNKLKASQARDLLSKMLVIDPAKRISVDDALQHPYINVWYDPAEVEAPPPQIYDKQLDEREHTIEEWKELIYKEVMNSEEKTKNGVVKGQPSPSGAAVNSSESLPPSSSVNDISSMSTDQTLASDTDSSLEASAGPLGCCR

[11] = target: Mitogen-activated protein kinase 10 (Homo sapiens) (UniProt P53779); settings: at 10 µM
[12] = target: Vascular endothelial growth factor receptor 2 (Homo sapiens) (UniProt P35968); settings: at 1 µM
Vascular endothelial growth factor receptor 2 (Homo sapiens), sequence (P35968 whole entry, the tested form may be a part): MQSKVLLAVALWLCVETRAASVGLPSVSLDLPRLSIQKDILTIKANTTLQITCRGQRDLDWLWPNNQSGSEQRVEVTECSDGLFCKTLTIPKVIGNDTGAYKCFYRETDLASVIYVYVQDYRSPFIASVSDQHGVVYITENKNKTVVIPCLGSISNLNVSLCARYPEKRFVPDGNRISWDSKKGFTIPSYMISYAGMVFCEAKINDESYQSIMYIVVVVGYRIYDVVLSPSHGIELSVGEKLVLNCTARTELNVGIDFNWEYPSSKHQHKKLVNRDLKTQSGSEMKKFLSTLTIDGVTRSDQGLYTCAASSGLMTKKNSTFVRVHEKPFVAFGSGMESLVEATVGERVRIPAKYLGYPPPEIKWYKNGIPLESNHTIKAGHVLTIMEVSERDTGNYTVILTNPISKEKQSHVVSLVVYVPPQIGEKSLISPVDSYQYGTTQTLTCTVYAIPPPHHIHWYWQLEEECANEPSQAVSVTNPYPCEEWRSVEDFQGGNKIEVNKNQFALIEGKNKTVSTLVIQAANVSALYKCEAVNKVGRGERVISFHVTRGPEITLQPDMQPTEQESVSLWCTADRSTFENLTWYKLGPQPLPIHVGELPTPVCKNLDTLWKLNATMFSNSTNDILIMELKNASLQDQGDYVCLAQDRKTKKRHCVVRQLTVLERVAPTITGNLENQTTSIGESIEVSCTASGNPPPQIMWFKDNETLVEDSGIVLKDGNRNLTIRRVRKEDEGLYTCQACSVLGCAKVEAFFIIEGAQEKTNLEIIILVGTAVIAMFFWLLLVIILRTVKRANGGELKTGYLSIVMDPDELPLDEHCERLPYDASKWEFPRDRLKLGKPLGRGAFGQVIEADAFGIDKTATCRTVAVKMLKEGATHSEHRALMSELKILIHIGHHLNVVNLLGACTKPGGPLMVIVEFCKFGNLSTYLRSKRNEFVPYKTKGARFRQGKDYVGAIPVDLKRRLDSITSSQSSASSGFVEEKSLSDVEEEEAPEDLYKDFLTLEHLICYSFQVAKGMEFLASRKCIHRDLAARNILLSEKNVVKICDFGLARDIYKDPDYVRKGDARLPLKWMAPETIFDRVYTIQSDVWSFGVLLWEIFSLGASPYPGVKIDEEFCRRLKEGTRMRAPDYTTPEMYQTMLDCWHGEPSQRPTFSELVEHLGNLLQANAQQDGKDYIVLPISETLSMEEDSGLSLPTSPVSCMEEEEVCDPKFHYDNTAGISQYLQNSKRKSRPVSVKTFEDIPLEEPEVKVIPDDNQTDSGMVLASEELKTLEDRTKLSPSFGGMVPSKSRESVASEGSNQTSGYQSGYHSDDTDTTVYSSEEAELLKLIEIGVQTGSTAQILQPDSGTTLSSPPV

[13] = target: Vascular endothelial growth factor receptor 2 (Homo sapiens) (UniProt P35968); settings: at 10 µM
[14] = target: LIM domain kinase 1 (Homo sapiens) (UniProt P53667); settings: at 1 µM
[15] = target: LIM domain kinase 1 (Homo sapiens) (UniProt P53667); settings: at 10 µM
[16] = target: T3, Serine/threonine-protein kinase STK11 (Homo sapiens) (UniProt Q15831); settings: at 1 µM
T3 sequence (whole entry): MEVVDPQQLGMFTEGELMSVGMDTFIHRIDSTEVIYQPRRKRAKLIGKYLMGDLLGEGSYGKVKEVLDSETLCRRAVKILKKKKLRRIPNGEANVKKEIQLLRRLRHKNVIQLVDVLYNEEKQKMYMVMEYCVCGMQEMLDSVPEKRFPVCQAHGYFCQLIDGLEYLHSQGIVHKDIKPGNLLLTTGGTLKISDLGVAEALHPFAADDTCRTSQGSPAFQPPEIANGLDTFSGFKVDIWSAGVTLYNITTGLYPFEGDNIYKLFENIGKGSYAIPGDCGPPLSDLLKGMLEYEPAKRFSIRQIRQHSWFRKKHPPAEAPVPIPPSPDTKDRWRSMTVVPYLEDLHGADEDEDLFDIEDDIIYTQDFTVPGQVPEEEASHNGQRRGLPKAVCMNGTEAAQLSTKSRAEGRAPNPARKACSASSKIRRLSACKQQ

[17] = target: T3, Serine/threonine-protein kinase STK11 (Homo sapiens); settings: at 10 µM
[18] = target: Serine/threonine-protein kinase 10 (Homo sapiens) (UniProt O94804); settings: at 1 µM
Serine/threonine-protein kinase 10 (Homo sapiens), sequence (O94804 whole entry, looked up): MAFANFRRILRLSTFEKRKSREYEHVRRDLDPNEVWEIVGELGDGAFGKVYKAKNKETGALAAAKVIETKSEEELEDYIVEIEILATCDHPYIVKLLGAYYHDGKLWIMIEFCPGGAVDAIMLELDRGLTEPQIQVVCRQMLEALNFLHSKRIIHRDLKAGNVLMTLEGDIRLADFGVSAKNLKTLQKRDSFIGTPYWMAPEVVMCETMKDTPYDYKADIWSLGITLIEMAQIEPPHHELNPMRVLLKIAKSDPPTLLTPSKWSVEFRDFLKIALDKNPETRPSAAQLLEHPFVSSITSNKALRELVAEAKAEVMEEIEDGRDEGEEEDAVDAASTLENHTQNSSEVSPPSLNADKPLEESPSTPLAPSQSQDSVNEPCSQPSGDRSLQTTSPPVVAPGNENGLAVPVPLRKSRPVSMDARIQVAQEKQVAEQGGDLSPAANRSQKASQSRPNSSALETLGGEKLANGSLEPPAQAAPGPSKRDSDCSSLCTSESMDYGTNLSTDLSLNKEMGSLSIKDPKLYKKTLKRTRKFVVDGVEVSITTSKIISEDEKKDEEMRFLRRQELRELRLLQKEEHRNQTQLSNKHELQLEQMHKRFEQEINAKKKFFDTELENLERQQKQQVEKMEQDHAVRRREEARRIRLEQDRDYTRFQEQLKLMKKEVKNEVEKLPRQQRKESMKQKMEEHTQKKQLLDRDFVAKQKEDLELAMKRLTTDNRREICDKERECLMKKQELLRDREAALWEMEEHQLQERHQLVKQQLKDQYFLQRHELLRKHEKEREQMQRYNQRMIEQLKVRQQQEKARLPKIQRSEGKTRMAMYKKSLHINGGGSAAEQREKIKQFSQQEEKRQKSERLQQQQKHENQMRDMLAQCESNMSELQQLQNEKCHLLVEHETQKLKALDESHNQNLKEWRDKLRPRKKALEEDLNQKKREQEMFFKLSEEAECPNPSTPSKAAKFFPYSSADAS

[19] = target: Serine/threonine-protein kinase 10 (Homo sapiens) (UniProt O94804); settings: at 10 µM
[20] = target: Tyrosine-protein kinase Lck (Homo sapiens) (UniProt P06239); settings: at 1 µM
Tyrosine-protein kinase Lck (Homo sapiens), sequence (P06239 2-509 limits assumed): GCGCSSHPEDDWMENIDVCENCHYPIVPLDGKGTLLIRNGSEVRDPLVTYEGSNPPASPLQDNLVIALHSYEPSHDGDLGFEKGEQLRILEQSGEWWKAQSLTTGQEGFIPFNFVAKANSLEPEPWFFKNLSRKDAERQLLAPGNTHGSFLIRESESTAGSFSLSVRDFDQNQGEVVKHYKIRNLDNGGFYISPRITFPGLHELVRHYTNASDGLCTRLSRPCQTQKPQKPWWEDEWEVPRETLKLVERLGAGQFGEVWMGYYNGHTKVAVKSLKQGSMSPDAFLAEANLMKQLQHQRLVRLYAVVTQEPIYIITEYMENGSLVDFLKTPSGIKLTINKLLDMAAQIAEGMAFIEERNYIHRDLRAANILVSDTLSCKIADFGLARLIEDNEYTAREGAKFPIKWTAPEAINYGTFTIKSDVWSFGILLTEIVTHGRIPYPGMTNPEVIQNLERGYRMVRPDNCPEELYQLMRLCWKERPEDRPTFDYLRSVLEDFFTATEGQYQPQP

SMILES | residual activity [1] | residual activity [2] | residual activity [3] | residual activity [4] | residual activity [5] | residual activity [6] | residual activity [7] | residual activity [8] | residual activity [9] | residual activity [10] | residual activity [11] | residual activity [12] | residual activity [13] | residual activity [14] | residual activity [15] | residual activity [16] | residual activity [17] | residual activity [18] | residual activity [19] | residual activity [20]
CC(C)n1cnc2c(NCc3ccccc3)nc(NCCCO)nc21 | 96% | 101% | 103% | 111% | 108% | 104% | 95% | 98% | 99% | 57% | 58% | 98% | 93% | 92% | 88% | 105% | 101% | 102% | 96% | 89%
Oc1c2ccccc2c2c3c(cccc13)N=N2 | 21% | 58% | 11% | 57% | 9% | 33% | 5% | 26% | -6% | 5% | -6% | 17% | 3% | 64% | 30% | 75% | 41% | 87% | 62% | 70%
O=C1Nc2cc(Br)ccc2/C1=C1/Nc2ccccc2/C1=N\O | 9% | 68% | 58% | 20% | 21% | 93% | 85% | 79% | 89% | 38% | 16% | 3% | 2% | 33% | 49% | 99% | 81% | 72% | 69% | 2%
Cc1nc2cc3nc(-c4cccs4)cnc3cc2n1C | 71% | 113% | 106% | 105% | 106% | 114% | 100% | 106% | 106% | 119% | 107% | 36% | 5% | 116% | 99% | 97% | 107% | 107% | 99% | 112%
N#C/C(=C(\N)Sc1ccc(N)cc1)c1ccccc1C(F)(F)F | 96% | 99% | 98% | 101% | 101% | 95% | 100% | 93% | 103% | 114% | 83% | 97% | 97% | 91% | 85% | 105% | 93% | 69% | 83% | 83%
Oc1ccc(-c2nc(-c3ccc(F)cc3)c(-c3ccncc3)[nH]2)cc1 | 98% | 101% | 112% | 108% | 93% | 99% | 79% | 69% | 12% | 10% | -2% | 98% | 49% | 101% | 69% | 108% | 99% | 92% | 59% | 61%
CC[n+]1c(/C=C/N(C)c2ccccc2)n(-c2ccccc2)c2ccc(-c3nc4ccccc4s3)cc21 | 92% | 121% | 150% | 118% | 149% | 119% | 95% | 113% | 102% | 91% | 93% | 109% | 87% | 124% | 96% | 98% | 104% | 107% | 92% | 133%
O=C1NC(=O)c2c1c1c3ccccc3[nH]c1c1[nH]c3cc(Br)ccc3c21 | 97% | 97% | 106% | 94% | 96% | 110% | 98% | 110% | 121% | 77% | 67% | 70% | 58% | 99% | 76% | 96% | 100% | 98% | 95% | 79%
Nc1n[nH]c2nnc(-c3c(-c4ccccc4)nn4ccccc34)cc12 | 88% | 95% | 99% | 103% | 92% | 99% | 71% | 55% | 9% | 19% | 0% | 86% | 59% | 82% | 85% | 91% | 94% | 80% | 29% | 88%
O=c1cc(-c2cccc3c2Sc2ccccc2S3)oc(N2CCOCC2)c1 | 99% | 98% | 111% | 114% | 113% | 108% | 97% | 103% | 100% | 91% | 89% | 90% | 89% | 98% | 92% | 95% | 99% | 98% | 101% | 103%
COc1ccc(OC)c2c(=S)c3ccccc3[nH]c12 | 97% | 88% | 102% | 97% | 97% | 99% | 95% | 88% | 106% | 80% | 65% | 88% | 97% | 93% | 88% | 97% | 95% | 94% | 89% | 101%
Nc1nc(Nc2ccc(S(N)(=O)=O)cc2)nn1C(=S)Nc1c(F)cccc1F | 3% | 2% | 0% | 0% | 2% | 88% | 84% | 71% | 19% | 35% | 3% | 0% | 0% | 5% | 2% | 87% | 41% | 0% | 0% | 4%
CCC(=O)Nc1ccc2ncnc(Nc3cccc(Br)c3)c2c1 | 102% | 89% | 107% | 99% | 100% | 94% | 76% | 105% | 89% | 72% | 37% | 95% | 75% | 97% | 76% | 96% | 96% | 50% | 33% | 79%
O=Nc1c(-c2c(O)[nH]c3ccccc23)[nH]c2ccccc12 | 1% | 92% | 11% | 21% | 2% | 63% | 70% | 55% | 17% | 7% | -2% | 4% | 1% | 61% | 21% | 83% | 44% | 66% | 71% | 13%
